A selection: hits, their analogues and other compounds. The true share with any hit is near 10%.
NPR1 antag = Natriuretic polypeptide receptor (hNpr1) antagonism - Primary qHTS; 76,000 tested, 1.6% active; AID 1347048, 2019; Atrial natriuretic peptide receptor 1 (Homo sapiens), P16066; Potency, µM (highest dose often 46.3 µM), for the others: at the top dose activity change, negative = inhibition, actives largely listed as inhibitors; HEK293 hNpr1 GloSensor cGMP, ANP-stimulated luminescence; calls by dose curve; also: % is scaled to controls: 0 for no effect and ±100 for the full control effect; nearly all actives have a fitted effect of over 60% in size
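HEK293 cells stably expressing human Npr1 and cGMP GloSensor pGS-40F, loaded 2 h with 2% GloSensor reagent, given compound 30 min at room temperature. Luminescence read before and 20 min after 0.1 nM hNppA.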
HEK cytotox = Cytotoxic Profiling in HEK 293 Cell Line of Diverse Libraries Using Quantitative High-Throughput Screening; HEK 293 viability, ATP luminescence (CellTiter-Glo), 48-72 h; Potency, µM (doses to about 115 µM), without a hit: top-dose activity change, negative = cytotoxicity, actives largely listed as inhibitors; 94,000 tested, 6.6% active; also: % is scaled to controls: 0 for no effect and ±100 for the full control effect; nearly all actives have a fitted effect of over 60% in size
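Pintool-delivered compounds were incubated with HEK 293 cells (250 cells/well) at 37 degree Celsius for 48 or 72 hr. ATP-dependent luminescence (CellTiter-Glo) then reported remaining viable cells.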
FLuc inh = Firefly luciferase inhibition profiling of diverse chemical library using quantitative high-throughput screening | Luciferin 4-monooxygenase (Photinus pyralis), P08659 | AID 1347043, 2019 | Potency, µM (doses to about 115 µM), most hits filed as inhibitors | 76,000 tested, 2.5% active | purified P. pyralis luciferase, luminescence, biochemical; also: % is scaled to controls: 0 for no effect and ±100 for the full control effect; nearly all actives have a fitted effect of over 65% in size
Target sequence (P08659 whole entry, looked up): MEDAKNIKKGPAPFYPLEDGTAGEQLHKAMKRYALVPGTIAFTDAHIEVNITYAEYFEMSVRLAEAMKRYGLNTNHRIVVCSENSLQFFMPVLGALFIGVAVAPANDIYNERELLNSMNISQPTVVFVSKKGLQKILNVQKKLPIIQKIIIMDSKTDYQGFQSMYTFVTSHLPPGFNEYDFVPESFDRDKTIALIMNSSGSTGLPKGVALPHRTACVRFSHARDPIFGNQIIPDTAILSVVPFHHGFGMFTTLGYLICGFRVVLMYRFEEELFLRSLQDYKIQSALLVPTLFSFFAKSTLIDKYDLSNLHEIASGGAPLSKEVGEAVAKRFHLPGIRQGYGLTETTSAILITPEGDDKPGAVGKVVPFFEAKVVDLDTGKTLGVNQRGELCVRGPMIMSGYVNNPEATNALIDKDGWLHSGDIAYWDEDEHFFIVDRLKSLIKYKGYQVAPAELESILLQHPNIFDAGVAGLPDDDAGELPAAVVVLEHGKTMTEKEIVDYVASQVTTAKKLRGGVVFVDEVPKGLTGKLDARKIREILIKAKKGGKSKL
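Purified P. pyralis luciferase (10nM final) in 50mM Tris acetate pH 7.5, 10mM Mg acetate, 0.01% Tween-20, 0.05% BSA with 10uM D-luciferin and 10uM ATP. Compounds titrated qHTS. Luminescence imaged on CCD.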
GPT2 inh = Primary qHTS assay for inhibitors of Glutamate pyruvate transaminase 2 (GPT2); Alanine aminotransferase 2 (Homo sapiens), Q8TD30; Recombinant GPT2, coupled pyruvate oxidase/HRP Amplex Red fluorescence; Potency, µM (top dose mostly 57.7 µM), for inactives: at the top dose activity change, negative = inhibition, usual class: inhibitors; 100,000 tested, 0.25% active; also: % is scaled to controls: 0 for no effect and ±100 for the full control effect; nearly all actives have a fitted effect of over 60% in size
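GPT2 10ng/uL, a-KG 250uM, L-Ala 2mM, HEPES pH7.5 + 0.0001% Tween; 30 min RT. Then Amplex mix (PO/HRP/ThPP), 30 min RT dark, fluorescence. AOA 50uM used as positive control.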
NIH3T3 tox = Cytotoxic Profiling in NIH 3T3 Cell Line of Diverse Libraries Using Quantitative High-Throughput Screening. NIH 3T3 viability, CellTiter-Glo ATP luminescence, 48-72 h. 94,000 tested, 4.3% active. Potency, µM (doses to about 96.7 µM), for the others: at the top dose activity change, negative = cytotoxicity, most hits filed as inhibitors. AID 1345082, 2018; also: % is scaled to controls: 0 for no effect and ±100 for the full control effect; nearly all actives have a fitted effect of over 55% in size
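NIH 3T3 cells at 400 cells/well received 23 nL of compound by pintool and were incubated 48 or 72 h at 37 °C. Viability was read as ATP-coupled CellTiter-Glo luminescence.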
Npr1 antag conf = Natriuretic polypeptide receptor (hNpr1) antagonism - Confirmation; shares compounds with NPR1 antag; HEK293 hNpr1 cGMP GloSensor luminescence, ANP-stimulated; Potency, µM (titrated, usually from 57.6 µM), for the others: at the highest dose activity change, negative = inhibition, hits mostly inhibitors; 1,400 tested, 76% active; calls by dose curve; also: nearly all actives have a fitted effect of over 70% in size
Npr2 selectivity = Natriuretic polypeptide receptor (hNpr2) antagonism - Subtype selectivity assay. shares compounds with NPR1 antag. HEK293 hNpr2 GloSensor cGMP luminescence, CNP-stimulated. Potency, µM (titrated, usually from 57.6 µM), for the others: at the highest dose activity change, negative = inhibition, most hits filed as inhibitors. 1,400 tested, 67% active. AID 1347046, 2019; calls by dose curve; also: nearly all actives have a fitted effect of over 70% in size
FLuc inh counter = Natriuretic polypeptide receptor (hNpr1) antagonism - Confirmation firefly luciferase (FLuc) inhibition counterscreen | shares compounds with NPR1 antag | purified FLuc enzyme, luminescence, Km substrate | Potency, µM (doses to about 57.6 µM), for the others: top-dose activity change, negative = inhibition, actives largely listed as inhibitors | 1,400 tested, 0.7% active | AID 1347047, 2019; also: 0% is about no effect
GloSensor cGMP = Natriuretic polypeptide receptor (hNpr1) antagonism - Counterscreen GloSensor control cell line | 1,400 tested, 69% active | HEK293 GloSensor cGMP, SNP-stimulated, luminescence | shares compounds with NPR1 antag | Potency, µM (top dose mostly 57.6 µM), without a hit: at the top dose activity change, negative = inhibition, actives largely listed as inhibitors; calls by dose curve; also: % is scaled to controls: 0 for no effect and ±100 for the full control effect; nearly all actives have a fitted effect of over 70% in size
Starred values were filed as active, the others as inactive; [ ] = another dose, or the depositor's remark. Unless noted, calls follow the shape of the dose curve; as a rule, active = well fitted curve in the direction sought with a large enough effect; inconclusive = small, poorly fitted or top-dose-only effect, or another doubt; inactive = no such curve, though single readings can be large; an effect the other way counts as inactive or inconclusive. Potency is read from the fitted curve at half-maximal effect.

What do the screens show for `COc1ccc(CN2C[C@H](O)C[C@H]2c2nc(Cc3ccccc3)no2)cc1`?
NPR1 antag: -1%[70.6 µM]; HEK cytotox: inconclusive; FLuc inh: inconclusive; GPT2 inh: inactive; NIH3T3 tox: -12%[174 µM]

What do the screens show for `CNC(=O)c1cc(C2CC2)nc2c1c(C1CCN(C(=O)Cc3ccc(OC)cc3)CC1)nn2C`?
HEK cytotox: inactive; NIH3T3 tox: 1%

How did COc1ccc(C(=O)N2C[C@@H]3C[C@H](C2)c2c(NS(=O)(=O)c4ccccc4)ccc(=O)n2C3)cc1 do in these assays?
NPR1 antag: 2%; HEK cytotox: 1%; FLuc inh: inactive; GPT2 inh: inactive; NIH3T3 tox: 2%

Results for O=C(O)c1ccnc(-c2ccnc(NCc3noc(C4CCCC4)n3)n2)c1 ?
NPR1 antag: 5%; HEK cytotox: inactive; FLuc inh: inactive; GPT2 inh: inactive; NIH3T3 tox: -6%

How did CCCC(=O)N1Cc2ccccc2CC2(CCN(CCC)C2)C1 (centres undefined) do in these assays?
HEK cytotox: inconclusive; GPT2 inh: -11%; NIH3T3 tox: inconclusive

Results for O=C(CC1CCCCC1)N1CCC(Cc2nc(-c3ccc(F)cc3)no2)CC1 ?
NPR1 antag: 4µM*; HEK cytotox: inconclusive; FLuc inh: inactive; GPT2 inh: 3%; NIH3T3 tox: inconclusive; Npr1 antag conf: 4.8µM*; Npr2 selectivity: 5.4µM*; FLuc inh counter: -1%; GloSensor cGMP: 4.8µM*

Results for O=C(NC1CCN(c2cc(-c3ccccc3)[nH]n2)CC1)c1cc(Cl)ccc1F ?
NPR1 antag: -21%; HEK cytotox: inconclusive; FLuc inh: inactive; GPT2 inh: inactive; NIH3T3 tox: inconclusive; Npr1 antag conf: -22%; Npr2 selectivity: -23%; FLuc inh counter: 2%; GloSensor cGMP: -19%

What do the screens show for `COc1ccc(C(=O)N2CCCN(c3cc(-c4ccccc4)[nH]n3)CC2)c(OC)c1`?
NPR1 antag: inconclusive; HEK cytotox: 40µM*; FLuc inh: inactive; GPT2 inh: inconclusive; NIH3T3 tox: -19%; Npr1 antag conf: 24µM*; Npr2 selectivity: inconclusive; FLuc inh counter: 2%; GloSensor cGMP: 24µM*

What do the screens show for `CC(=O)N1CCC(C2CCN(Cc3ccccc3C)C2)CC1` (centres undefined)?
NPR1 antag: 9%; HEK cytotox: -23%; FLuc inh: inactive; GPT2 inh: 3%; NIH3T3 tox: -18%

How did O=C(C1CCC1)N1CCC(n2cc(-c3nc(-c4ccccc4)no3)nn2)CC1 do in these assays?
NPR1 antag: inconclusive; HEK cytotox: inconclusive; FLuc inh: inactive; GPT2 inh: 5%; NIH3T3 tox: inconclusive; Npr1 antag conf: 24µM*; Npr2 selectivity: 24µM*; FLuc inh counter: -12%; GloSensor cGMP: 22µM*

How did CCN(CC)Cc1cnc2c(C(=O)NCCc3c[nH]c4ccccc34)cnn2c1 do in these assays?
NPR1 antag: 0%; HEK cytotox: inconclusive; FLuc inh: inactive; GPT2 inh: 4%; NIH3T3 tox: -31%

How did CC(C)N1C[C@H](O)C[C@H]1c1nnc2n1CCN(C(=O)c1nn(C)c3ccccc13)C2 do in these assays?
NPR1 antag: 2%; HEK cytotox: -18%; FLuc inh: inactive; GPT2 inh: inactive; NIH3T3 tox: 1%

Results for COc1ccc2[nH]c3c(c2c1)CCNC31CCN(S(=O)(=O)c2c(C)noc2C)CC1 ?
NPR1 antag: 4%; HEK cytotox: inconclusive; FLuc inh: inactive; GPT2 inh: 5%; NIH3T3 tox: -23%

Results for O=C(NCc1ccc(N2CCCC2)cc1)C1CCCN(c2cnn(Cc3ccccc3)c(=O)c2)C1 (centres undefined) ?
NPR1 antag: inconclusive; HEK cytotox: inconclusive; FLuc inh: inactive; GPT2 inh: -28%; NIH3T3 tox: inconclusive; Npr1 antag conf: inconclusive; Npr2 selectivity: inconclusive; FLuc inh counter: -2%; GloSensor cGMP: inconclusive

Results for Cc1ccc(-n2nc3n(c2=O)CCN(C(=O)NC2CCCC2)C3)cc1 ?
HEK cytotox: -19%[172 µM]; GPT2 inh: inconclusive; NIH3T3 tox: -27%[138 µM]

Results for NS(=O)(=O)c1ccc(CCNC(=O)c2cc3n(n2)CC(c2ccc(Cl)cc2)OC3)cc1 (centres undefined) ?
NPR1 antag: 14µM*; HEK cytotox: 45µM*; FLuc inh: inactive; GPT2 inh: 5%; NIH3T3 tox: inconclusive; Npr1 antag conf: 24µM*; Npr2 selectivity: inconclusive; FLuc inh counter: 1%; GloSensor cGMP: 24µM*

How did CN(Cc1ccc(N2CCCCC2)cc1)C(=O)c1ccc2c(c1)C(O)CCCCCN2C (centres undefined) do in these assays?
NPR1 antag: 14µM*; HEK cytotox: 35µM*; FLuc inh: inactive; GPT2 inh: -2%; NIH3T3 tox: inconclusive; Npr1 antag conf: 24µM*; Npr2 selectivity: 22µM*; FLuc inh counter: 0%; GloSensor cGMP: 27µM*

How did COc1ccccc1NC(=O)Cn1ccn2nc3c(c2c1=O)CCCC3 do in these assays?
NPR1 antag: -7%; HEK cytotox: inconclusive; FLuc inh: inactive; GPT2 inh: inactive; NIH3T3 tox: -18%
